In PubChem BioAssay (NCATS) one finds Potency data, which are given here for 38 molecules.

Each structure is given as a SMILES string. Records with an inconclusive call do not appear. Entries that show only a call come without a potency. The source made the active and inactive calls. The call rests on the fitted dose curve; in most records, active means well fitted curve in the direction sought with a large enough effect; inconclusive means small, poorly fitted or top-dose-only effect, or another doubt; inactive means no such curve, though single readings can be large; an effect the other way counts as inactive or inconclusive.

Assay [1] concerns the target Aldehyde dehydrogenase, mitochondrial (Homo sapiens) (UniProt P05091). Description: qHTS for Inhibitors of the Aldehyde Dehydrogenase Family (ALDH2) Primary screen (AID 2061308). Further: nearly all actives have a fitted effect of over 55% in size.
Assay [2] addresses Retinaldehyde dehydrogenase 3 (Homo sapiens) (UniProt P47895). The assay can be described thus: qHTS for Inhibitors of the Aldehyde Dehydrogenase Family (ALDH1A3) Primary screen (AID 2061315).

Regarding `Oc1ccc(/C=C/c2ccccc2F)c2cccnc12`, the Potency entry in assay [1] and in assay [2] was “inactive” throughout.
Take `CCc1ccc2oc(NC3=NC(c4[nH]ncc4Cl)C4=C(CCCC4=O)N3)nc2c1` (stereo unspecified): the Potency entry in assay [1] and in assay [2] was “inactive” throughout.
For `O=C1CCCC2=C1C(c1[nH]ncc1Cl)N=C(Nc1ccccc1)N2` (stereo unspecified), the Potency result in assay [1] and in assay [2] was “inactive” each time.
Turning to `CCOc1ccc(CCNC(=O)c2cc3ccccc3n2Cc2cc(C)cc(C)n2)cc1OCC`, the Potency entry in assay [1] and in assay [2] was “inactive” throughout.
For the molecule `O=c1c2[nH]c3ccsc3c2cnn1Cc1ccccc1F`, the Potency entry in assay [1] and in assay [2] was “inactive” each time.
For `Oc1cccc2cc(Nc3ccccc3)cnc12`, the Potency entry in assay [1] and in assay [2] was “inactive” in each case.
On to `CC(=O)c1ccccc1-c1ncc(C)c(NCC2CCN(c3cccnc3)CC2)n1`, for which the Potency result in assay [1] and in assay [2] was “inactive” each time.
Consider `CC(=O)Nc1ccc(S(=O)(=O)Nc2ccc(C)c(C)c2)cc1`, for which the Potency result in assay [1] and in assay [2] was “inactive” throughout.
Regarding `Cc1cc(C)n2ncc(C(=O)Nc3ccc(C(F)(F)F)cc3)c2n1`, the Potency result in assay [1] and in assay [2] was “inactive” in each case.
For `Cc1nc(NCc2ccccc2)c2nc(-c3ccccc3)n(CCN3CCOCC3)c2n1`, the Potency result in assay [1] and in assay [2] was “inactive” throughout.
With `Cc1ccc(NS(=O)(=O)c2cccc(C(=O)Nc3nc(-c4ccccc4)cs3)c2)cc1`, the Potency result in assay [1] and in assay [2] was “inactive” in each case.
As to `N#Cc1cc(-c2nc(Nc3ccc(F)c(F)c3)c3ccccc3n2)ccn1`, the Potency result in assay [1] and in assay [2] was “inactive” throughout.
Take `COc1cc2ncnc(Nc3cccc(O)c3)c2cc1OC`: the Potency result in assay [1] and in assay [2] was “inactive” throughout.
As for `O=[N+]([O-])c1cccc(CSc2nc3ncc(Br)cc3[nH]2)c1`, the Potency entry in assay [1] and in assay [2] was “inactive” throughout.
`Cc1ccc(-c2ccc(=O)n(CC(=O)N(C)CCN(C)C)n2)cc1`: the Potency result in assay [1] and in assay [2] was “inactive” each time.
Consider `O=[S+]([O-])(NC[C@H]1CCC[C@H](CN[S+](=O)([O-])c2c(F)cccc2F)C1)c1ccc2c(c1)OCCO2`, for which the Potency result in assay [1] and in assay [2] was “inactive” each time.
For the molecule `Cc1cc(NS(=O)(=O)c2cc3c(cc2F)NC(=O)CC3)ccc1Cl`, the Potency result in assay [1] and in assay [2] was “inactive” in each case.
Consider `O=S(=O)(c1ccc2c(c1)OCCO2)N1C[C@@H]2C[C@H]1CN2S(=O)(=O)c1c(F)cccc1F`, for which the Potency entry in assay [1] and in assay [2] was “inactive” each time.
For `O=C(/C=C/c1ccc(F)cc1)Nc1cccc([S+](=O)([O-])Nc2ccccc2F)c1`, the Potency entry in assay [1] and in assay [2] was “inactive” each time.
As to `Cc1cccc(-n2cnc3cc(C(=O)N4CCCCCC4)ccc32)c1`, the Potency entry in assay [1] and in assay [2] was “inactive” throughout.
As for `Cc1cc(C)nc(NC(=S)N2CCN(c3ccc(F)cc3F)CC2)c1`, the Potency entry in assay [1] and in assay [2] was “inactive” throughout.
Turning to `Cc1cc(C)nc(NC(=S)N2CCN(c3ncccc3C#N)CC2)c1`, the Potency result in assay [1] and in assay [2] was “inactive” each time.
Take `CC1=C(C(=O)c2ccccc2)C(c2ccccc2Cl)N=C(Nc2nc3ccccc3o2)N1` (stereo unspecified): the Potency entry in assay [1] and in assay [2] was “inactive” in each case.
As for `O=C(O)c1ccc2c(c1)C(=O)N([C@H](Cc1c3ccccc3cc3ccccc13)C(=O)O)C2=O`, the Potency result in assay [1] and in assay [2] was “inactive” in each case.
On to `FC(F)(F)c1ccccc1-c1nc(NCc2ccc3c(c2)OCO3)c2ccccc2n1`, for which the Potency entry in assay [1] and in assay [2] was “inactive” in each case.
Take `O=C(Cc1ccc(Cl)c(Cl)c1)Nc1ccc([S+](=O)([O-])Nc2cccc([N+](=O)[O-])c2)cc1`: the Potency entry in assay [1] and in assay [2] was “inactive” each time.
As for `O=C(Nc1nc(-c2ccccc2)cs1)c1ccncc1NS(=O)(=O)c1ccc(N2CCCC2=O)cc1`, the Potency result in assay [1] and in assay [2] was “inactive” throughout.
As to `O=C([C@H](Cc1ccc(O[S+](=O)([O-])c2cccc3cccnc23)cc1)N[S+](=O)([O-])c1cccnc1)N1CCN(c2ccccc2)CC1`, the Potency entry in assay [1] and in assay [2] was “inactive” in each case.
With `COc1cccc(CNc2ccc(S(=O)(=O)Nc3cnc4ccccc4c3)cc2)c1O`, the Potency result in assay [1] and in assay [2] was “inactive” in each case.
For `O=[S+]([O-])(Nc1ccc(C2CCNCC2)cc1)c1ccc(NCc2ccc(Br)cc2O)cc1`, the Potency entry in assay [1] and in assay [2] was “inactive” throughout.
For `Cc1ccc(S(=O)(=O)N(C)c2ccccc2C(=O)Nc2nc(-c3ccccc3)cs2)cc1`, the Potency result in assay [1] and in assay [2] was “inactive” throughout.
Take `CN(C)CC1CCN(C2CCN(C(=O)c3cccc(-c4cc(O)c5ncccc5c4)c3)CC2)CC1`: the Potency entry in assay [1] and in assay [2] was “inactive” throughout.
Take `O=C(/C=C/c1ccccc1Br)NCCc1nc2ccccc2[nH]1`: the Potency entry in assay [1] and in assay [2] was “inactive” throughout.
Regarding `CC(=O)N1c2ccc(S(=O)(=O)Nc3ccc(C)c(C)c3)cc2CC1C` (stereo unspecified), the Potency result in assay [1] and in assay [2] was “inactive” in each case.
As for `COc1cccc(NCc2ccc(O)c3ncccc23)n1`, the Potency entry in assay [1] and in assay [2] was “inactive” throughout.
Consider `C=C(C)c1cc2c(s1)c1cnn(Cc3ccccc3F)c(=O)c1n2C`, for which the Potency entry in assay [1] and in assay [2] was “inactive” in each case.
Turning to `O=S(=O)(c1ccc(C(F)(F)F)cc1)N1CCN(S(=O)(=O)c2ccc3c(c2)OCCO3)CC1`, the Potency entry in assay [1] and in assay [2] was “inactive” each time.
Consider `O=C(O)c1ccc2c(c1)C(=O)N([C@H](Cc1ccc(O)cc1)C(=O)O)C2=O`, for which the Potency result in assay [1] and in assay [2] was “inactive” each time.
